Measurements: PubChem BioAssay (NCI)
About 83,000 compounds went through this panel and 20% of them were active in at least one assay; those are over-represented in the sample as a whole.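 How to read the values: 0–100, growth inhibition (40 = 60% inhibited); 0, no net growth; -100 to 0, cell death (-40 = 40% of starting cells died; -100 = all dead).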 Values without a mark were called inactive. The source made the active and inactive calls. The calls were made as follows: active = growth percent below 10; inactive = the rest.

Key:
Test in all cases: NCI-60 one-dose screen, 48 h (100 = growth as untreated, 0 = no growth, -100 = all killed)
Conditions in all cases: 10 µM
NCI-H23 lung = tested on: NCI-H23 lung
NCI-H226 lung = tested on: NCI-H226 lung
NCI-H322M lung = tested on: NCI-H322M lung
HOP-62 NSCLC = tested on: HOP-62 NSCLC
NCI-H460 lung = tested on: NCI-H460 lung
HOP-92 NSCLC = tested on: HOP-92 NSCLC
NCI-H522 lung = tested on: NCI-H522 lung
A549/ATCC NSCLC = tested on: A549/ATCC NSCLC
786-0 renal = tested on: 786-0 renal
COLO 205 colon = tested on: COLO 205 colon

| Compound | growth (NCI-H23 lung) | growth (NCI-H226 lung) | growth (NCI-H322M lung) | growth (HOP-62 NSCLC) | growth (NCI-H460 lung) | growth (HOP-92 NSCLC) | growth (NCI-H522 lung) | growth (A549/ATCC NSCLC) | growth (786-0 renal) | growth (COLO 205 colon) |
| --- | --- | --- | --- | --- | --- | --- | --- | --- | --- | --- |
| O=C(Nc1ccc(OS(=O)(=O)Cc2ccccc2)cc1)C12CC3CC(CC(C3)C1)C2 | 84.8% | 90.3% | 95.3% | 79.3% | 68.8% | 59.9% | 81.6% | 78.5% | 94.1% | – |
| CC(=O)[C@H]1CC[C@H]2[C@@H]3CC[C@@H]4CC=C(C=O)C[C@]4(C)[C@H]3CC[C@]12C | 92.7% | 99.4% | 97.6% | 122% | 103% | 68.1% | 82.5% | 92.4% | 93.2% | – |
| Clc1cc(Cl)c(Cl)c(-c2nc(-c3cccnc3)cs2)c1 | 94.8% | 90.9% | 99.2% | 114% | 92.2% | 79.7% | -51% (active) | 78.9% | 99.1% | – |
| CC(=O)Oc1ccc(C2=Cc3ccc(OC(C)=O)cc3OC2C)cc1 (stereo unspecified) | 49.3% | 82.9% | 98.2% | 81.8% | 33.7% | 69.4% | 17.2% | 61.5% | 47.5% | – |
| CCOC(=S)Sc1ccc([N+](=O)[O-])cc1[N+](=O)[O-] | 97.3% | 88.8% | 93.3% | 94% | 106% | 48.6% | -1.29% (active) | 83.2% | 102% | – |
| CCOC(=O)C(=O)Cc1cccnn1 | 101% | 95.2% | 109% | 103% | 116% | 86.1% | 97.2% | 97.5% | 96.4% | – |
| CCCCCCCCCCCCCCCCn1cc[n+](C)c1 | -51.9% (active) | -60.5% (active) | 8.28% (active) | -82.7% (active) | -87.9% (active) | -80.2% (active) | -87.4% (active) | -50.9% (active) | -90.4% (active) | – |
| CCCCCCOc1ccc(/C=C/C(=O)c2ccc(B(O)O)cc2)cc1 | 76.2% | 75.6% | 85.9% | 89.8% | 91.7% | 5.7% (active) | 66.1% | 75.7% | 73% | – |
| CNC(=O)c1cc(Oc2ccc(NC(=O)Nc3ccc(Cl)c(OC(C)C)c3)c(F)c2)ccn1 | 28.1% | 52.5% | 81.1% | 69.3% | 61.1% | 60.1% | 25.3% | 44.5% | 107% | – |
| CCN(CC)CCOC(=O)c1ccc(N=Nc2ccc(O)c(OC)c2)cc1 | 94.5% | 90.4% | 90.9% | 98.8% | 110% | 94.6% | 63.8% | 91.1% | 95.9% | 107% |
| CCn1nc(-c2ccccn2)c2cccnc2c1=S | 36.8% | 93.8% | 87.3% | 98% | 53.7% | 73.4% | 70.5% | 44.8% | 106% | 30.9% |
| COCc1cc2c(cc1Br)OCO2 | 96.7% | 95.5% | 96.5% | 87.3% | 106% | 102% | 88.6% | 88.4% | 102% | 102% |
| CC(CNC(Cc1ccccc1)c1ccccc1)NC(Cc1ccccc1)c1ccccc1 (stereo unspecified) | 30.3% | 34.8% | 77.7% | 39.9% | 8.03% (active) | -0.172% (active) | 9.37% (active) | 46.8% | 50.2% | 9.3% (active) |
| COC(=O)[C@]12CC[C@@H](C)[C@H](C)[C@@H]1C1=CC[C@@H]3[C@@]4(C)CC(=O)[C@H](O)[C@@]5(C)COC(=C45)C[C@@]3(C)[C@]1(C)CC2 | -66.5% (active) | -74.7% (active) | -73.4% (active) | -74.7% (active) | -51.8% (active) | -83.2% (active) | -76.3% (active) | -60.4% (active) | -76.5% (active) | -80.6% (active) |
| N#CN1CC[C@H](C(=O)Nc2ncc(-c3ccccc3)s2)C1 | -9.83% (active) | -6.52% (active) | 28.4% | -3.88% (active) | 2.02% (active) | 0.798% (active) | -35.6% (active) | -5.79% (active) | 3.56% (active) | -63.3% (active) |
| Cc1ccc(/C(CS(=O)(=O)c2ccc(C)cc2)=N\O)cc1 | 99.9% | 93.6% | 104% | 111% | 106% | 87.4% | 97% | 94.6% | 102% | 118% |
| CC(=O)Nc1ccc(Sc2ccc(NC(C)=O)cc2)cc1 | 94.1% | 101% | 110% | 70.7% | 105% | 83.1% | 75.7% | 80% | 94% | 101% |
| Cc1nc(Nc2nc3ccccc3o2)nc(-c2cccc([N+](=O)[O-])c2)c1C(=O)Nc1ccc(F)c(Cl)c1 | 0.258% (active) | 10.3% | 24.9% | 16% | 2.04% (active) | -38.9% (active) | -20.5% (active) | 5.85% (active) | 18.4% | 9.63% (active) |
| CCCn1c(=O)c2c(nc(-c3cccc(OCCCCl)c3)n2C)n(CCC)c1=O | 59.1% | 16.5% | 41% | -18.3% (active) | 24.4% | -1.14% (active) | 83.2% | 28.3% | 23.9% | 65.8% |
| O=c1[nH]c(=O)n(C2C[C@@H](O)[C@@H](CO)O2)cc1F (stereo partly specified) | 15.9% | 50.4% | 57.6% | 27.7% | 6.58% (active) | 38.9% | 20.1% | 22.2% | 8.75% (active) | 36.7% |
| Cc1nc2sccn2c1-c1csc(Nc2cccc(Cl)c2C)n1 | 52.1% | 57.3% | 81% | 79.3% | 61.2% | 16.3% | 41.8% | 37.5% | 63.3% | 69.7% |
| COC(=O)c1ccc(Cn2ccc(=O)[nH]c2=O)cc1 | 105% | 103% | 116% | 106% | 114% | 99.3% | 93.2% | 105% | 80.5% | 113% |
| Oc1ccccc1-c1nnc(Cn2c(Cc3cccc4ccccc34)nc3ccccc32)o1 | 90.8% | 93.1% | 84.4% | 87.6% | 108% | 78.3% | 92.2% | 100% | 103% | 110% |
| CCc1nn2c(-c3cc(OC)c(OC)c(OC)c3)c(-c3cc(OC)c(OC)c(OC)c3)nc2s1 | 87.9% | 92% | 81.6% | 40.8% | 97.1% | -15.2% (active) | 46% | 86% | 58.6% | 94.9% |
| O=C1CC[C@@H](C(=O)N[C@H]2CSSC[C@@H](C(=O)N/C=C/c3ccc(O)cc3)NC(=O)[C@H](Cc3ccccc3)NC(=O)[C@@H]3CCCN3C(=O)[C@@H]3CCCN3C2=O)N1 | 96.5% | 93.5% | 108% | 78.2% | 102% | 99.2% | 87.4% | 85.2% | 118% | 102% |
| CCCCC(=O)N(c1ccc(Nc2c3ccccc3nc3cc([N+](=O)[O-])ccc23)cc1)S(C)(=O)=O | 81.8% | 71.3% | 82.1% | 56% | 14% | 39.2% | 50.7% | 34% | 74.3% | 88.1% |
| CC(=O)OC1Oc2ccccc2-c2oc(=O)c(-c3ccc(F)cc3)cc21 (stereo unspecified) | 92.5% | 91.9% | 107% | 101% | 94.4% | 112% | 42.5% | 57.8% | 95.4% | 108% |
